According to PubChem BioAssay (Tox21):
Inconclusive results are not listed. Activity calls are given as the source filed them. Unless noted, calls follow the shape of the dose curve; as a rule, active = well fitted curve in the direction sought with a large enough effect in the repeat runs; inconclusive = weak or mixed curves; inactive = flat fitted curve, though single readings scatter.

How the values were obtained:
[1] = qHTS assay to test for compound auto fluorescence at 535 nm (green) in HEK293 cells (AID 720680)
[2] = qHTS assay to test for compound auto fluorescence at 460 nm (blue) in HEK293 cell free culture (AID 720681)
In short: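 Blue fluorescence (Ex 405/Em 460 nm, triamterene-equivalent) was read immediately after pin transfer of compound or DMSO into medium (DMEM, 10% FBS) without cells.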

[3] = qHTS assay to test for compound auto fluorescence at 535 nm (green) in HEK293 cell free culture (AID 720682)
In short: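 Intrinsic compound fluorescence is measured in culture medium containing 10% FBS, with excitation at 485 nm and detection at 535 nm, referenced to fluorescein.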

[4] = qHTS assay to test for compound auto fluorescence at 590 nm (red) in HEK293 cell free culture (AID 720683)
In short: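 Red-channel autofluorescence of compounds in culture medium (DMEM, 10% FBS), no cells, measured at 540/590 nm. Rose Bengal sodium is the reference fluorophore for equivalence.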

[5] = qHTS assay to test for compound auto fluorescence at 590 nm (red) in HepG2 cell free culture (AID 720684)
In short: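 Cell-free; medium MEM + 10% FBS; compound or DMSO added by pintool; read Ex 540/Em 590 nm; Rose Bengal sodium as red reference fluorophore.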

[6] = qHTS assay to test for compound auto fluorescence at 460 nm (blue) in HepG2 cell free culture (AID 720685)
In short: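 Cell-free plates of MEM plus 10% FBS received 23 nL compound or DMSO vehicle; blue-channel (405/460 nm) intensity scored against triamterene as reference fluorophore.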

[7] = qHTS assay to test for compound auto fluorescence at 535 nm (green) in HepG2 cell free culture (AID 720686)
[8] = qHTS assay to test for compound auto fluorescence at 460 nm (blue) in HepG2 cells (AID 720687)
In short: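 Blue-channel autofluorescence (Ex/Em 405/460 nm, triamterene-equivalent) was measured after 1 hr compound exposure at 37 C, 5% CO2. Cells were HepG2, plated overnight at 37 C in MEM plus 10% FBS.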

[9] = target: Glucocorticoid receptor (Homo sapiens) (UniProt P04150); assay: qHTS assay to identify small molecule agonists of the glucocorticoid receptor (GR) signaling pathway (AID 720691; active = well fitted activation curve with a large enough effect in the signal ratio in the repeat runs, not every such curve was filed as active; the % refers to the signal ratio)
In short: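 Steps: seed GR-bla HeLa cells, incubate 4 h at 37 C/5% CO2; pin-transfer DMSO-dissolved compounds; incubate 18 h at 37 C; add LiveBLAzer B/G FRET substrate; after 2 h at room temperature, measure fluorescence.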

[10] = target: Glucocorticoid receptor (Homo sapiens) (UniProt P04150); assay: qHTS assay to identify small molecule antagonists of the glucocorticoid receptor (GR) signaling pathway (AID 720692; active = well fitted inhibition curve with a large enough effect in the signal ratio in the repeat runs, not every such curve was filed as active; the % refers to the signal ratio)
In short: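 Antagonism was scored as loss of dexamethasone-driven (5 nM final) reporter signal in HeLa cells bearing a glucocorticoid response element–beta-lactamase construct, after 18 h compound exposure at 37 C and 2 h FRET substrate loading.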

Measured: Potency

Sequence of Glucocorticoid receptor (Homo sapiens) (P04150 whole entry, looked up): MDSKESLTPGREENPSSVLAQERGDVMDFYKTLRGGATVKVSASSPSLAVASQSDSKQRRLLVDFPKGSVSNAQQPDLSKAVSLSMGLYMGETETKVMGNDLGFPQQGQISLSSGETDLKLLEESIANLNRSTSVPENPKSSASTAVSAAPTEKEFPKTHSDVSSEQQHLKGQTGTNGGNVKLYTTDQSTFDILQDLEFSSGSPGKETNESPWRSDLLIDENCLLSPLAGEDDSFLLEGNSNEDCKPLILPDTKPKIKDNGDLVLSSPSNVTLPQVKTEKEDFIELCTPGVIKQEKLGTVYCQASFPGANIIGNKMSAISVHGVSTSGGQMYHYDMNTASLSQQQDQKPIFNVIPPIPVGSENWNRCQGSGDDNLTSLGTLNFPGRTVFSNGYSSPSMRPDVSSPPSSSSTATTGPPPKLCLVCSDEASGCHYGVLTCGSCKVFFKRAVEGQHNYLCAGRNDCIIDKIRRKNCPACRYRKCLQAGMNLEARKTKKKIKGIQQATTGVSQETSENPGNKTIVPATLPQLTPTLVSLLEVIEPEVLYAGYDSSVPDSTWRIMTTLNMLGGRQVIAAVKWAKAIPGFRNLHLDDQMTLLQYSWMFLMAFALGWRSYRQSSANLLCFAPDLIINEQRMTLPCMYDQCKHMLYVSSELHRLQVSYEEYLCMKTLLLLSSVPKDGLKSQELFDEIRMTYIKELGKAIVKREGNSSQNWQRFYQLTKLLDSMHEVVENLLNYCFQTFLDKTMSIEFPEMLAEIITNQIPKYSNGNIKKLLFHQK

NC(N)=S
inactive: [1] | [2] | [3] | [4] | [5] | [6] | [7] | [8] | [9] | [10]

CCCCCCCCO
inactive: [1] | [2] | [3] | [4] | [5] | [6] | [7] | [8] | [9] | [10]

CC[N+](CC)(CC(=O)Nc1c(C)cccc1C)Cc1ccccc1
inactive: [1] | [2] | [3] | [4] | [5] | [6] | [7] | [8]

Cc1ccncc1
inactive: [1] | [2] | [3] | [4] | [5] | [6] | [7] | [8] | [9] | [10]

O=c1c(O)c(-c2ccc(O)c(O)c2)oc2cc(O)cc(O)c12
inactive: [1] | [2] | [3] | [4] | [5] | [6] | [7] | [8]

NCCNCCNCCN
inactive: [1] | [2] | [3] | [4] | [5] | [6] | [7] | [8] | [9] | [10]

CC(C=O)Cc1ccc(C(C)(C)C)cc1 (configuration not stated)
inactive: [1] | [2] | [3] | [4] | [5] | [6] | [7] | [8] | [9] | [10]

O=c1n(CCCN2CCN(c3cccc(Cl)c3)CC2)nc2ccccn12
inactive: [1] | [2] | [3] | [4] | [5] | [6] | [7] | [8]

CC1=CC(=O)CC(C)(C)C1
inactive: [1] | [2] | [3] | [4] | [5] | [6] | [7] | [8] | [9] | [10]

C=CC(C)(C)C
inactive: [1] | [2] | [3] | [4] | [5] | [6] | [7] | [8] | [9] | [10]

N[C@@H](Cc1cc(I)c(Oc2ccc(O)c(I)c2)c(I)c1)C(=O)O
inactive: [1] | [2] | [3] | [4] | [5] | [6] | [7] | [8] | [9]

CC(=O)OCCC(C)C
inactive: [1] | [2] | [3] | [4] | [5] | [6] | [7] | [8] | [9] | [10]

COC(=O)CCCCC(=O)OC
inactive: [1] | [2] | [3] | [4] | [5] | [6] | [7] | [8] | [9] | [10]

NC(=O)c1ncn([C@@H]2O[C@H](CO)[C@@H](O)[C@H]2O)n1
inactive: [1] | [2] | [3] | [4] | [5] | [6] | [7] | [8] | [9] | [10]

CC(C)=CCC/C(C)=C/C=O
inactive: [1] | [2] | [3] | [4] | [5] | [6] | [7] | [8] | [9] | [10]

Cc1ncc(CO)c(CO)c1O
inactive: [1] | [2] | [3] | [4] | [5] | [6] | [7] | [8]

O=C1O[C@H]([C@H](O)CO)C(O)=C1O
inactive: [1] | [2] | [3] | [4] | [5] | [6] | [7] | [8] | [9] | [10]

COC(=O)/C=C\C(=O)OC
inactive: [1] | [2] | [3] | [4] | [5] | [6] | [7] | [8] | [9]

O=C(NCC1CCCCN1)c1cc(OCC(F)(F)F)ccc1OCC(F)(F)F (configuration not stated)
inactive: [1] | [2] | [3] | [4] | [5] | [6] | [7] | [8]

CC(=O)C(C)C
inactive: [1] | [2] | [3] | [4] | [5] | [6] | [7] | [8] | [9] | [10]

O=[N+]([O-])c1cc(C(F)(F)F)ccc1Cl
inactive: [1] | [2] | [3] | [4] | [5] | [6] | [7] | [8] | [9] | [10]

Cc1ccc([N+](=O)[O-])cc1N
inactive: [1] | [2] | [3] | [4] | [5] | [6] | [7] | [8]

CCCCCCCCCCCCCC(=O)O
inactive: [1] | [2] | [3] | [4] | [5] | [6] | [7] | [8] | [9] | [10]

CCCN(CCC)C(=O)SCC
inactive: [1] | [2] | [3] | [4] | [5] | [6] | [7] | [8] | [9] | [10]

CCCCC(CC)COC(=O)c1ccc(C(=O)OCC(CC)CCCC)cc1 (configuration not stated)
inactive: [1] | [2] | [3] | [4] | [5] | [6] | [7] | [8]

CC(CN1c2ccccc2Sc2ccccc21)N(C)C (configuration not stated)
inactive: [1] | [2] | [3] | [4] | [5] | [6] | [7] | [8]
